In the supplement of paper PMC12494721:
Counter-ions that a name gives are not always drawn.

Columns and labels:
Conditions in all cases: incubation time: 27 h, anaerobic, 37 °C;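 for the amine columns active = adjusted P below 0.05 in both replicates with a change the same way and a mean fold change under 0.8 or over 1.25; inactive = the rest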
[1] = system: Clostridium sporogenes DSM 1664; test: growth (OD595) fold change vs plate DMSO controls (fold change (ratio)); higher = more growth
Summary of the method: (§1)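 The 96-well mGAM cultures had been kept anaerobic for 27 h at 37 °C before being shaken and read at 595 nm. Blank subtraction, compound background correction with 20 µM compound solutions in water, and a calibration factor of 5 turned the readings into OD. Growth is given as the fold change versus the median of plate DMSO controls. Fold changes above 1.5 were set to NA, and the values are means of 2 biological replicates.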

[2] = system: Escherichia coli IAI1; test: as above
Summary of the method: as §1

[3] = system: Klebsiella aerogenes DSM 30053; test: as above
Summary of the method: as §1

[4] = system: Ruminococcus gnavus DSM 108212; test: as above
Summary of the method: as §1

[5] = system: Klebsiella aerogenes DSM 30053; test: fold change of Histamine concentration vs plate DMSO controls (fold change (ratio)); higher = more amine produced, active = hit call of the paper (significant change in both replicates, either direction)
Summary of the method: (§2)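 Extracts of whole anaerobic mGAM cultures were analysed for amines by LC–triple-quadrupole MS with dynamic MRM and external calibration curves, with drift corrected within batch. Four gut strains were grown at 37 °C for 27 h in 80 µL wells with compounds at 20 µM final, sweeteners at 50 µM final. Each value expresses fold change over plate DMSO controls. The average of 2 biological replicates is shown.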

[6] = system: Clostridium sporogenes DSM 1664; test: fold change of Tryptamine concentration vs plate DMSO controls (fold change (ratio)); higher = more amine produced, active = hit call of the paper (significant change in both replicates, either direction)
Summary of the method: as §2

[7] = system: Ruminococcus gnavus DSM 108212; test: as above
Summary of the method: as §2

[8] = system: Escherichia coli IAI1; test: fold change of Putrescine concentration vs plate DMSO controls (fold change (ratio)); higher = more amine produced, active = hit call of the paper (significant change in both replicates, either direction)
Summary of the method: as §2

[9] = system: Klebsiella aerogenes DSM 30053; test: as above
Summary of the method: as §2

[10] = system: Escherichia coli IAI1; test: fold change of Cadaverine concentration vs plate DMSO controls (fold change (ratio)); higher = more amine produced, active = hit call of the paper (significant change in both replicates, either direction)
Summary of the method: as §2

[11] = system: Klebsiella aerogenes DSM 30053; test: as above
Summary of the method: as §2

[12] = system: Ruminococcus gnavus DSM 108212; test: fold change of 2-Phenylethylamine concentration vs plate DMSO controls (fold change (ratio)); higher = more amine produced, active = hit call of the paper (significant change in both replicates, either direction)
Summary of the method: as §2

SMILES | growth [1] | growth [2] | growth [3] | growth [4] | fold change of Histamine concentration [5] | fold change of Tryptamine concentration [6] | fold change of Tryptamine concentration [7] | fold change of Putrescine concentration [8] | fold change of Putrescine concentration [9] | fold change of Cadaverine concentration [10] | fold change of Cadaverine concentration [11] | fold change of 2-Phenylethylamine concentration [12]
CC(C(O)c1ccc(O)cc1)N1CCC(Cc2ccccc2)CC1 (centres undefined) [Ifenprodil tartrate] (20 µM) | 1.02 | 1.12 | 1.03 | 0.985 | 0.977 (inactive) | 1.02 (inactive) | 1.03 (inactive) | 1.08 (inactive) | 0.973 (inactive) | 0.947 (inactive) | 1 (inactive) | 0.992 (inactive)
CN1C(=O)CC(c2ccccc2)C1=O (centres undefined) [Phensuximide] (20 µM) | 0.976 | 1.28 | 0.996 | 1.05 | 1.04 (inactive) | 1.03 (inactive) | 1.03 (inactive) | 1.21 (inactive) | 1.01 (inactive) | 1.01 (inactive) | 0.989 (inactive) | 1.02 (inactive)
Cc1ccnc(NS(=O)(=O)c2ccc(N)cc2)n1 [Sulfamerazine] (20 µM) | 0.951 | 1.06 | 1.07 | 1.06 | 0.995 (inactive) | 0.975 (inactive) | 0.995 (inactive) | 1 (inactive) | 0.999 (inactive) | 1.01 (inactive) | 1.02 (inactive) | 0.97 (inactive)
O=C(O)CN(CCN(CC(=O)O)CC(=O)O)CCN(CC(=O)O)CC(=O)O [Pentetic acid] (20 µM) | 1.27 | 1.04 | 1.04 | 1.05 | 1.08 (inactive) | 1.02 (inactive) | 1.01 (inactive) | 0.998 (inactive) | 1.02 (inactive) | 0.992 (inactive) | 0.989 (inactive) | 0.997 (inactive)
Cc1cc(C)nc(NS(=O)(=O)c2ccc(N)cc2)n1 [Sulfamethazine sodium salt] (20 µM) | 1.01 | 0.957 | 0.984 | 0.999 | 1.06 (inactive) | 1.06 (inactive) | 1.04 (inactive) | 0.93 (inactive) | 1.03 (inactive) | 0.986 (inactive) | 0.995 (inactive) | 1.07 (inactive)
CC(CN(C)C)CN1c2ccccc2Sc2ccccc21 (centres undefined) [Trimeprazine tartrate] (20 µM) | 1.23 | 1.01 | 1.07 | 0.937 | 0.989 (inactive) | 1.08 (inactive) | 0.804 (inactive) | 0.885 (inactive) | 1 (inactive) | 1.02 (inactive) | 1.01 (inactive) | 0.818 (inactive)
C1CCC(C(CC2CCCCN2)C2CCCCC2)CC1 (centres undefined) [Perhexiline maleate] (20 µM) | 1.14 | 1 | 1 | 0.952 | 0.983 (inactive) | 1.03 (inactive) | 0.771 (active) | 1.05 (inactive) | 1.01 (inactive) | 1.05 (inactive) | 1 (inactive) | 0.892 (inactive)
CC(C(=O)O)c1ccc2c(c1)[nH]c1ccc(Cl)cc12 (centres undefined) [Carprofen] (20 µM) | 1.05 | 1.02 | 0.996 | 1.1 | 1.07 (inactive) | 0.958 (inactive) | 1.03 (inactive) | 1.05 (inactive) | 0.99 (inactive) | 1.03 (inactive) | 0.995 (inactive) | 1.06 (inactive)
CNCCC=C1c2ccccc2CCc2ccccc21 [Nortriptyline hydrochloride] (20 µM) | 1.11 | 0.972 | 0.974 | 1.28 | 1.09 (inactive) | 1.06 (inactive) | 0.993 (inactive) | 0.975 (inactive) | 1.02 (inactive) | 1.04 (inactive) | 0.989 (inactive) | 1.03 (inactive)
CC(=O)[C@H]1CC[C@H]2[C@@H]3C=CC4=CC(=O)CC[C@@]4(C)[C@@H]3CC[C@]12C [Dydrogesterone] (20 µM) | 1.08 | 0.983 | 0.99 | 0.994 | 1.03 (inactive) | 0.933 (inactive) | 0.978 (inactive) | 0.911 (inactive) | 1.01 (inactive) | 1.04 (inactive) | 0.983 (inactive) | 1 (inactive)
CC[C@H]1OC(=O)[C@H](C)[C@@H](O[C@H]2C[C@@](C)(OC)[C@@H](O)[C@H](C)O2)[C@H](C)[C@@H](O[C@@H]2O[C@H](C)C[C@H](N(C)C)[C@H]2O)[C@](C)(O)C[C@@H](C)CN(C)[C@H](C)[C@@H](O)[C@]1(C)O [Azithromycin] (20 µM) | 0 | 0.212 | 0.39 | 0.162 | 0.0612 (active) | 0.0425 (active) | 0.0983 (active) | 0.366 (inactive) | 0.425 (active) | 0.633 (active) | 0.99 (inactive) | 0.115 (active)
CCOC(=O)n1ccn(C)c1=S [Carbimazole] (20 µM) | 0.973 | 1.11 | 0.979 | 1.08 | 1.04 (inactive) | 0.937 (inactive) | 1.01 (inactive) | 1.09 (inactive) | 1.03 (inactive) | 0.98 (inactive) | 1 (inactive) | 1.01 (inactive)
